Experiment in all cases: DAPPL (digital affinity profiling via proximity ligation, sequencing); 10 mM Tris-HCl pH 7.5, 50 mM NaCl, 1 mM DTT, 4% glycerol, room temperature, 30 min; GST-TFs on glutathione beads, 16-mer random dsDNA library, 0.1% formaldehyde crosslink after washing; high values mean tight binding
One assay deals with T1, FLI1 (Homo sapiens, UniProt Q01543 1-452).
T1 sequence: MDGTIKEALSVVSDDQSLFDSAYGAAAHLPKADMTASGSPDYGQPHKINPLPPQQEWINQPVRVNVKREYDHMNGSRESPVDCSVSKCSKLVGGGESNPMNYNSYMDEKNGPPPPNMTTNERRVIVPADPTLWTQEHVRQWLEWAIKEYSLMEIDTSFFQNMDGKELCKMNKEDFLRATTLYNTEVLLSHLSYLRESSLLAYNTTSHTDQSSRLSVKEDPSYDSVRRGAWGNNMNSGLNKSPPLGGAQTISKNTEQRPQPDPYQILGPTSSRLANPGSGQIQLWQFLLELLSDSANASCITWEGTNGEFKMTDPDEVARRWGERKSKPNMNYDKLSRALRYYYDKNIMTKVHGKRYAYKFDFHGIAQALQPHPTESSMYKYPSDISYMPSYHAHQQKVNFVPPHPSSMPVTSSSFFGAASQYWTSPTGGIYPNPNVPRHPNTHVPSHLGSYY
Particulars: protein: recombinant; tags: N-terminal GST; dsDNA, one strand shown. In a few lines:
(§1)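 Pools were built from human transcription factors expressed in yeast as GST fusions, captured on glutathione beads and DNA-barcoded, along with a tag-only sample. Incubation with 200 nmole of a 16-mer random double-stranded DNA library lasted 30 min at room temperature in Tris/NaCl/DTT/glycerol buffer, and was followed by washing, 0.1% formaldehyde crosslinking, proximity ligation, PCR amplification and Illumina NextSeq500 sequencing. Binding signal is the quotient of each hexamer's read frequency for a factor and its frequency for the tag-only sample.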

The target of the next assay is T2, ELK1 (Homo sapiens, UniProt P19419 1-428).
T2 sequence: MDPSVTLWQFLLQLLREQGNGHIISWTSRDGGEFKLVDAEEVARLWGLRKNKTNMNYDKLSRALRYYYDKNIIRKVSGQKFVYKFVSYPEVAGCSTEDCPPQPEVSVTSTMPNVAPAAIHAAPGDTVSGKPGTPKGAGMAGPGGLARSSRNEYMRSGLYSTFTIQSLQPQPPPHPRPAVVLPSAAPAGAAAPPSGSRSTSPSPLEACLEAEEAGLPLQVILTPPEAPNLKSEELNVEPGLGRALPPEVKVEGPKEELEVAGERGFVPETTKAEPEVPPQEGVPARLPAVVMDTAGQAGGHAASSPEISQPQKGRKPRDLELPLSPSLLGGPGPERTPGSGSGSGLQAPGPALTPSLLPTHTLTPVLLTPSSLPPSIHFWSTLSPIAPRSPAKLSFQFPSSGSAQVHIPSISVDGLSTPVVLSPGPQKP
Conditions: protein: recombinant; tags: N-terminal GST; dsDNA, one strand shown. Put shortly: as §1

The next assay has as its target T3, GABPA (Homo sapiens, UniProt Q06546 1-454).
T3 sequence: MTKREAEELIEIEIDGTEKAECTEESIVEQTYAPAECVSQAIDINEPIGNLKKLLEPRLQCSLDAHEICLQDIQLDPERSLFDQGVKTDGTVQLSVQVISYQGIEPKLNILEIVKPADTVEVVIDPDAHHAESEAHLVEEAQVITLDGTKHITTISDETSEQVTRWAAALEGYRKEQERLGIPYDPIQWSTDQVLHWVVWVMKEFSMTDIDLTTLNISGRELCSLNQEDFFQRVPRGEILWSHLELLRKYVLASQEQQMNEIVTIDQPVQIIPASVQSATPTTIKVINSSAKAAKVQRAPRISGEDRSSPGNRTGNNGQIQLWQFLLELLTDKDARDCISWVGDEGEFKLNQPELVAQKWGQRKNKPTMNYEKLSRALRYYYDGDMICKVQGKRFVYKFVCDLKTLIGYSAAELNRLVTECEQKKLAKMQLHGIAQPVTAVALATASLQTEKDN
Particulars: protein: recombinant; tags: N-terminal GST; dsDNA, one strand shown. In a few lines:
as §1

Another assay deals with T4, ERG (Homo sapiens, UniProt P11308 1-479).
T4 sequence: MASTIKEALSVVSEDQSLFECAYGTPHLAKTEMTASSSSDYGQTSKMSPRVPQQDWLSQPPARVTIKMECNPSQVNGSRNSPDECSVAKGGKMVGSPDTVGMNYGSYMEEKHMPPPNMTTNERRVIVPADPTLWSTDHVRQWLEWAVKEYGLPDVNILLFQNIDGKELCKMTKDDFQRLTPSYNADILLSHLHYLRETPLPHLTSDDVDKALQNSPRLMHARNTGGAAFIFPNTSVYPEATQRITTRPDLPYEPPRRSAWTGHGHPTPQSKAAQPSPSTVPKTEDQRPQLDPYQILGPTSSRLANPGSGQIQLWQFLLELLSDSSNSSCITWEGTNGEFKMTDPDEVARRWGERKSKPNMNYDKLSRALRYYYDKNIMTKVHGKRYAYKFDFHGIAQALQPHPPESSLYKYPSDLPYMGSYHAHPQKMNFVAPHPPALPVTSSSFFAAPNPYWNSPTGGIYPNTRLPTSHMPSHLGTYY
Particulars: protein: recombinant; tags: N-terminal GST; dsDNA, one strand shown. Put shortly:
as §1

The target in the next assay is ELF1 (Homo sapiens, UniProt P32519 1-619). Particulars: protein: recombinant; tags: N-terminal GST; dsDNA, one strand shown. Put shortly: as §1
In the next assay the target is T5, EHF (Homo sapiens, UniProt Q9NZC4 1-300).
T5 sequence: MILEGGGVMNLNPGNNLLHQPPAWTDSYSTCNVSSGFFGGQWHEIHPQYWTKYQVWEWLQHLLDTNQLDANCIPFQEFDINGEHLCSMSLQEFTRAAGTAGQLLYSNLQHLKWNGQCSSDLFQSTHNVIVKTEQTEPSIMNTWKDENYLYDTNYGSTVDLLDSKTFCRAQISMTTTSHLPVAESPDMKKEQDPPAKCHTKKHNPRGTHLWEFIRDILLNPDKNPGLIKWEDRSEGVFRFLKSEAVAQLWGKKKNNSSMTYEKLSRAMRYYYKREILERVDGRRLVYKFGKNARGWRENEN
Particulars: protein: recombinant; tags: N-terminal GST; dsDNA, one strand shown. Put shortly:
as §1

For another assay, the target named is SPI1 (Homo sapiens, UniProt P17947 1-270). Particulars: protein: recombinant; tags: N-terminal GST; dsDNA, one strand shown. Put shortly: as §1
In a further assay the target is SPIB (Homo sapiens, UniProt Q01892 1-262). Particulars: protein: recombinant; tags: N-terminal GST; dsDNA, one strand shown. Put shortly: as §1
A further assay addresses T6, ELK3 (Homo sapiens, UniProt P41970 1-407).
T6 sequence: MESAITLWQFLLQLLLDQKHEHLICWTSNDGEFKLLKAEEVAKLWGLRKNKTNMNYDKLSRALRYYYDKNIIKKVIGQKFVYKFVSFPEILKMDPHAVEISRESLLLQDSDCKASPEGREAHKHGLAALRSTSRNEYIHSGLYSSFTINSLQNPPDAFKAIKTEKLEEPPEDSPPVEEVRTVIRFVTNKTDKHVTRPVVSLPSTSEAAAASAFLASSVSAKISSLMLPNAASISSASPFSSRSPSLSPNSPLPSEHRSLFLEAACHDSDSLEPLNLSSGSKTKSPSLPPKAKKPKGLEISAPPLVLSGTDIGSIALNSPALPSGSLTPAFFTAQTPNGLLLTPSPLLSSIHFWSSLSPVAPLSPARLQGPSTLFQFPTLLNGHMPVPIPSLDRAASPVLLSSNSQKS
Conditions: protein: recombinant; tags: N-terminal GST; dsDNA, one strand shown. Put shortly:
as §1

The target in the next assay is T7, FEV (Homo sapiens, UniProt Q99581 1-238).
T7 sequence: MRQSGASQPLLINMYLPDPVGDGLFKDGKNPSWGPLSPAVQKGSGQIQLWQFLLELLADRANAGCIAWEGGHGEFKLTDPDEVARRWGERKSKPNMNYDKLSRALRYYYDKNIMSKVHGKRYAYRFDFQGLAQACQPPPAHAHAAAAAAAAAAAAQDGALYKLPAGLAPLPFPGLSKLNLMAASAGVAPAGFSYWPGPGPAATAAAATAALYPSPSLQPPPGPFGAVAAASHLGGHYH
Conditions: protein: recombinant; tags: N-terminal GST; dsDNA, one strand shown. In a few lines:
as §1

The next assay has as its target ETV5 (Homo sapiens, UniProt P41161 1-510). Particulars: protein: recombinant; tags: N-terminal GST; dsDNA, one strand shown. In a few lines:
as §1

Another assay addresses HSF1 (Homo sapiens, UniProt Q00613 1-529). Particulars: protein: recombinant; tags: N-terminal GST; chain copies: 3; dsDNA, one strand shown. In a few lines: as §1
The target in another assay is T8, SPIC (Homo sapiens, UniProt Q8N5J4 1-248).
T8 sequence: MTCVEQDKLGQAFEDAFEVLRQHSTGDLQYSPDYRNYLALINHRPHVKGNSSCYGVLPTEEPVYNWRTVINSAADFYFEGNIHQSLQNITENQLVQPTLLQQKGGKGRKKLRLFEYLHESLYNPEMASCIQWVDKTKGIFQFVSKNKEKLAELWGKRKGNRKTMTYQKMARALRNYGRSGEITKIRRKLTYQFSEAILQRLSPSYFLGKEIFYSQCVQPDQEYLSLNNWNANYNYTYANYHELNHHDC
Conditions: protein: recombinant; tags: N-terminal GST; dsDNA, one strand shown. In a few lines:
as §1

Another assay concerns the target ELF4 (Homo sapiens, UniProt Q99607 1-663). Conditions: protein: recombinant; tags: N-terminal GST; dsDNA, one strand shown. In a few lines: as §1
The target of the next assay is T9, ELK4 (Homo sapiens, UniProt P28324-2 1-405).
T9 sequence: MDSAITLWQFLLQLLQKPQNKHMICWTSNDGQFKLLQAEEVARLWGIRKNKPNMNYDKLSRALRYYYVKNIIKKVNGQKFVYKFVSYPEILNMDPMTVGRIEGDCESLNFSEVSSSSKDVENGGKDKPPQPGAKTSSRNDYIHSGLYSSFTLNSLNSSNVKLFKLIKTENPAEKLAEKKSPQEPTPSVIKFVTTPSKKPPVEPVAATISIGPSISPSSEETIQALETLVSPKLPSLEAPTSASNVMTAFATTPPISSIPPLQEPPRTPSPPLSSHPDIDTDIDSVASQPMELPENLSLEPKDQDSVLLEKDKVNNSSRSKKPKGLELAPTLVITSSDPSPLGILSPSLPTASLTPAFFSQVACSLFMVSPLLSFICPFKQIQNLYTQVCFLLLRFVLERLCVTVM
Conditions: protein: recombinant; tags: N-terminal GST; dsDNA, one strand shown. Put shortly: as §1

Another assay addresses T10, ETV2 (Homo sapiens, UniProt O00321 1-342).
T10 sequence: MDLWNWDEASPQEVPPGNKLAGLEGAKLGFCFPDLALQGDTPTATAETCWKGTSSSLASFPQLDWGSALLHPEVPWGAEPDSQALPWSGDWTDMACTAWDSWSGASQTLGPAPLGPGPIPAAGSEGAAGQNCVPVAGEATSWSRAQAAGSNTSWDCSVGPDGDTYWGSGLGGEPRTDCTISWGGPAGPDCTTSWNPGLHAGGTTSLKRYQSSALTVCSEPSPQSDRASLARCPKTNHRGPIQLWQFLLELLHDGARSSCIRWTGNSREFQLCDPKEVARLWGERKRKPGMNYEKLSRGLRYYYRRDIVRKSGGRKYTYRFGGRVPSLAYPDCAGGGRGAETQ
Particulars: protein: recombinant; tags: N-terminal GST; dsDNA, one strand shown. Put shortly:
as §1

In the next assay the target is T11, ELF3 (Homo sapiens, UniProt P78545 1-371).
T11 sequence: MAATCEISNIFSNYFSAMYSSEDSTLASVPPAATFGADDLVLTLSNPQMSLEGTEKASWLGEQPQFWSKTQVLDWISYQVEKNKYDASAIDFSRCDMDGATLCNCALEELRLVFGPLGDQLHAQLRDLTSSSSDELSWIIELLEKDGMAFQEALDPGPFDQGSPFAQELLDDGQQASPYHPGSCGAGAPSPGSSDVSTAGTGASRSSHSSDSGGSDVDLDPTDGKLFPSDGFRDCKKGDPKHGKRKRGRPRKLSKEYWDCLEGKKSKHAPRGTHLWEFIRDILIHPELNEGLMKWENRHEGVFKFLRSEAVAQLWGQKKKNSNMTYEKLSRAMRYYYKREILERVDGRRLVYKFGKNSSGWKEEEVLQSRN
Particulars: protein: recombinant; tags: N-terminal GST; dsDNA, one strand shown. In a few lines: as §1

A further assay deals with ETV1 (Homo sapiens, UniProt P50549 1-477). Particulars: protein: recombinant; tags: N-terminal GST; dsDNA, one strand shown. Put shortly: as §1

Here are results for 1 sequence from paper PMC7862700, “An all-to-all approach to the identification of sequence-specific readers for epigenetic DNA modifications on cytosine”.

HSF1, sequence (Q00613 whole entry): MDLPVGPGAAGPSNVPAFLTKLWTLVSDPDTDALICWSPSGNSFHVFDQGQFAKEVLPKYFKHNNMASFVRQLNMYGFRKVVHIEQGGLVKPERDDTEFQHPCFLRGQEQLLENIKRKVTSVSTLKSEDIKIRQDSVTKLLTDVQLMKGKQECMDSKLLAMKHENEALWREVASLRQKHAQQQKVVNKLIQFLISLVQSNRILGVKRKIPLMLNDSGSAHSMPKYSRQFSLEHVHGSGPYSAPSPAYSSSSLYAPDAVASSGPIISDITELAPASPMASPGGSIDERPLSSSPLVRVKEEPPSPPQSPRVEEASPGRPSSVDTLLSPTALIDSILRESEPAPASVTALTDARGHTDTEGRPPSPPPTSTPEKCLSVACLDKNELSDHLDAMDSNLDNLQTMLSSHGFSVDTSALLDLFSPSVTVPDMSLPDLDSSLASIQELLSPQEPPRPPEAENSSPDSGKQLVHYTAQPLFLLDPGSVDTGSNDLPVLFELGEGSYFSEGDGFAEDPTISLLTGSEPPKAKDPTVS
ETV5, sequence (P41161 whole entry): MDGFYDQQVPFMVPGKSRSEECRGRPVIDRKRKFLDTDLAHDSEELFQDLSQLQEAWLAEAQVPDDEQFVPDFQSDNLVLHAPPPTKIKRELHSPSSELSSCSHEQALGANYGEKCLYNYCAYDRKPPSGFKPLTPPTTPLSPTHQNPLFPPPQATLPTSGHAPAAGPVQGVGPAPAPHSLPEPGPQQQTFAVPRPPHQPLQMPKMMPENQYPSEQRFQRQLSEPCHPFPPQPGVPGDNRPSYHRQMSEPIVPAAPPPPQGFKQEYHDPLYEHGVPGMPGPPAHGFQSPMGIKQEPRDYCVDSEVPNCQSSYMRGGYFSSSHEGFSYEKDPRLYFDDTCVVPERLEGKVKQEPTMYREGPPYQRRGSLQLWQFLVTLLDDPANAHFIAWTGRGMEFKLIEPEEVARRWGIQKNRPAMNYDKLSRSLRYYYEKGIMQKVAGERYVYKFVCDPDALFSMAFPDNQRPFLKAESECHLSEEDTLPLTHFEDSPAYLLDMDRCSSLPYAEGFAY
SPIB, sequence (Q01892 whole entry): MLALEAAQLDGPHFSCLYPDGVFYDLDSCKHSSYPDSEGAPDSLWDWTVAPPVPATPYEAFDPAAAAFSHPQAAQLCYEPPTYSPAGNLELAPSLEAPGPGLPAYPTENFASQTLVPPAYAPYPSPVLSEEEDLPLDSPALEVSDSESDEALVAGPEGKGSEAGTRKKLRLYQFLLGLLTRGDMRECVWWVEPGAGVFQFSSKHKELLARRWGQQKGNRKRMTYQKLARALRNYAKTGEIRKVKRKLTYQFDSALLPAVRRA
ETV1, sequence (P50549 whole entry): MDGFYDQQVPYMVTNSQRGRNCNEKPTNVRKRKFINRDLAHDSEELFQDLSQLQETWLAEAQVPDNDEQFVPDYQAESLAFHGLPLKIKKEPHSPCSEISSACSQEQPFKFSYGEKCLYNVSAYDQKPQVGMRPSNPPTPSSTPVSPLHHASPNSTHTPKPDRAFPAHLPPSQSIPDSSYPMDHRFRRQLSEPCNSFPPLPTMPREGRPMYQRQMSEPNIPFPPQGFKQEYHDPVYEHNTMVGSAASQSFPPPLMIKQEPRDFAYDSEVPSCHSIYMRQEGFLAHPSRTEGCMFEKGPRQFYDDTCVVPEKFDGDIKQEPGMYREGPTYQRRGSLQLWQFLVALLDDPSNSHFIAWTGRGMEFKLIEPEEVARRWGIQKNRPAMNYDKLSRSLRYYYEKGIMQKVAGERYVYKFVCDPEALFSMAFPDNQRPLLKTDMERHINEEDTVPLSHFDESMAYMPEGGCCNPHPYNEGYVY
ELF1, sequence (P32519 whole entry): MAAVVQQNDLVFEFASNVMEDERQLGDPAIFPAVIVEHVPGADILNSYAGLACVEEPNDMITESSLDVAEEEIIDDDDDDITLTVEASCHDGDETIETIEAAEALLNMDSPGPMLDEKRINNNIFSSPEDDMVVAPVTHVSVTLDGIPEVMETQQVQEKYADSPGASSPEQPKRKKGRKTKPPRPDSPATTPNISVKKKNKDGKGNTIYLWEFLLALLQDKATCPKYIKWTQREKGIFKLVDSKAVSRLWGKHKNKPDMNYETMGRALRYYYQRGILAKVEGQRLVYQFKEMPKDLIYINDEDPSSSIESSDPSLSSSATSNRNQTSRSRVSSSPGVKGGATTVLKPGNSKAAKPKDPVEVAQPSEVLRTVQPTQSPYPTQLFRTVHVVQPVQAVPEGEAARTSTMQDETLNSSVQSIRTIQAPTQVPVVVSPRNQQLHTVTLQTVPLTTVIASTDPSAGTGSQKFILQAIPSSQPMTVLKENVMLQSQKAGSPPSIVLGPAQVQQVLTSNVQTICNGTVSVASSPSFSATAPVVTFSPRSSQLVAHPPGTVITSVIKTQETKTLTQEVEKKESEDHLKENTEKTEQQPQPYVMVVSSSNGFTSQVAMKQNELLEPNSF
ELF4, sequence (Q99607 whole entry): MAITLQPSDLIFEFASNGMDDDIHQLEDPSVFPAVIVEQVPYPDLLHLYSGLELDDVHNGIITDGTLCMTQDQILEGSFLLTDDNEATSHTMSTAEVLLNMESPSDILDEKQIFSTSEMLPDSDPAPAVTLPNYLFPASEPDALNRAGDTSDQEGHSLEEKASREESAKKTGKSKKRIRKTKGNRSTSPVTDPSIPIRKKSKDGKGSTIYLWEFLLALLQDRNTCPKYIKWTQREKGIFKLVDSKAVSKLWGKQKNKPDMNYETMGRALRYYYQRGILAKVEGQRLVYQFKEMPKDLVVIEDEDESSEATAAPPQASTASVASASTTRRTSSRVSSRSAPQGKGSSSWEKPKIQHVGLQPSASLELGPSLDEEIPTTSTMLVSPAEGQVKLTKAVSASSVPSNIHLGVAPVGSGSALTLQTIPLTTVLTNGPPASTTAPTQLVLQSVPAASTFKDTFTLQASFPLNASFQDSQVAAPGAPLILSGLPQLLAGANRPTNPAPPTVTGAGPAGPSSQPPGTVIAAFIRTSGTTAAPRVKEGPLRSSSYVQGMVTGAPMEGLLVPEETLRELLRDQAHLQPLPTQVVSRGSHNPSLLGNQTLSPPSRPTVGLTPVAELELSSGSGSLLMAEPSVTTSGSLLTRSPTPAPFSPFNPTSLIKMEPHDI

As to CTGACA, the binding signal is 1.19 fold enrichment (6-mer frequency, TF over GST control) with FLI1; 1.18 fold enrichment (6-mer frequency, TF over GST control) with ELK1; 1.2 fold enrichment (6-mer frequency, TF over GST control) with GABPA; 1.22 fold enrichment (6-mer frequency, TF over GST control) in the assay with ERG; 1.27 fold enrichment (6-mer frequency, TF over GST control) with ELF1; 1.32 fold enrichment (6-mer frequency, TF over GST control) in the assay with EHF. Besides, the binding signal in the assay with SPI1 is 1.26 fold enrichment (6-mer frequency, TF over GST control); with SPIB, 1.17 fold enrichment (6-mer frequency, TF over GST control); with ELK3 it was 1.24 fold enrichment (6-mer frequency, TF over GST control); in the assay with FEV it was 1.19 fold enrichment (6-mer frequency, TF over GST control); with ETV5 it was 1.22 fold enrichment (6-mer frequency, TF over GST control); in the assay with HSF1 it was 1.01 fold enrichment (6-mer frequency, TF over GST control). Moreover, the binding signal with SPIC was 1.03 fold enrichment (6-mer frequency, TF over GST control); with ELF4, 1.27 fold enrichment (6-mer frequency, TF over GST control); with ELK4, 1.29 fold enrichment (6-mer frequency, TF over GST control); in the assay with ETV2, 1.2 fold enrichment (6-mer frequency, TF over GST control); with ELF3, 1.25 fold enrichment (6-mer frequency, TF over GST control); in the assay with ETV1 it was 1.19 fold enrichment (6-mer frequency, TF over GST control).
